# Bioassay records (PubChem BioAssay)
# SKKanGAS inh: SKKanGAS growth inhibition. inhibition, % at 7.5 µM. 300,000 tested, 1.3% active. S. pyogenes SKKanGAS, kanamycin growth, BacTiter-Glo, 6 h;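 active = mean replicate score, as percent of positive control median, at least 50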;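 note: strain carries kanamycin resistance gene driven by streptokinase promoter and grows in 40 µg/ml kanamycin; loss of luminescence reflects streptokinase promoter inhibition or plain growth inhibition; 0% = median of DMSO wells and 100% = positive control at its reference dose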
# ATG4B inhibitor: ATG4B (human) cysteine protease inhibition | Q9Y4P1 | ATG4B cleavage of LC3-PLA2, NBD-HPC fluorescence, 1 h | inhibition, % at 8.33 µM | 340,000 tested, 0.51% active | AID 504462; in the data active = inhibition above about 40%
# Target sequence (Q9Y4P1 whole entry, looked up): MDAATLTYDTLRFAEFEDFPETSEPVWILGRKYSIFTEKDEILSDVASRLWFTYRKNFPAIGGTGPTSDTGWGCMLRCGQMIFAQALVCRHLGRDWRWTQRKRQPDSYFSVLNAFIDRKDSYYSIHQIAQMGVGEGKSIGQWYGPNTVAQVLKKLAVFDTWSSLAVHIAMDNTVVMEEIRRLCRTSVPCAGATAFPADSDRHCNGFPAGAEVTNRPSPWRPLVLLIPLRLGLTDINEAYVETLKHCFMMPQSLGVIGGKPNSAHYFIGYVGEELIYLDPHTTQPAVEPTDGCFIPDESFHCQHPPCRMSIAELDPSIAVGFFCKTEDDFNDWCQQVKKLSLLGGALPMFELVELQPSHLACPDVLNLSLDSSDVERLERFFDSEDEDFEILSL
# tim23-1 inh: tim23-1 yeast growth inhibition. S. cerevisiae tim23-1 growth, BacTiter-Glo luminescence, 24 h. inhibition, % at 20 µM. 330,000 tested, 1.3% active;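 active = growth inhibition of the mutant yeast at or above 50%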;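 note: temperature-sensitive mutant grown at 25 °C; plate controls were DMSO-treated mutant yeast for no effect and medium wells lacking yeast for full effect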
# tim10-1 inh: growth inhibitors of tim10-1 mutant yeast; S. cerevisiae tim10-1 ts strain growth, BacTiter-Glo, 24 h; inhibition, % at 20 µM; 330,000 tested, 2.2% active; AID 463190;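 active = inhibition of at least 40%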;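 note: mutant grown at 25 °C; 0% = DMSO wells with yeast and 100% = wells holding no yeast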
# TIM10 inh: inhibits growth of TIM10 yeast strain | 330,000 tested, 1.4% active | S. cerevisiae TIM10 strain growth, BacTiter-Glo luminescence, 24 h | inhibition, % at 10 µM;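 active = inhibition of 40% or more at the single tested concentration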;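 note: wild-type TIM10 isogenic control strain grown at permissive 25 °C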
# PfHsp90 yeast 2: reduces growth (ATP signal) of yeast expressing P. falciparum Hsp90. inhibition, % at 9.4 µM. 310,000 tested, 0.32% active. AID 504621. S. cerevisiae expressing PfHsp90, BacTiter-Glo ATP, 48 h; yeast lacking PDR1 and PDR3 efflux regulators;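 active = every replicate shows inhibition above about 80%, whatever the replicate mean, limit read from the data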;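 note: 0% = DMSO neutral controls and 100% = 20 µM radicicol positive controls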
# * hit, by the source's call; x = no result given. Sampled rows, rich in hits. Any-hit rate of the full collection: about 4.7%.
SMILES,SKKanGAS inh,ATG4B inhibitor,tim23-1 inh,tim10-1 inh,TIM10 inh,PfHsp90 yeast 2
CCc1ccc2c(c1)/C(=N/N(C)C(=S)NC)C(=O)N2,-9,-2,17,31,30,-46
Cc1ccc(SCC(=O)N2CCOCC2)cc1,-2,-7,15,2,-3,-4
CCCn1c(=O)c(C(=O)NNC(=O)c2ccc(Cl)cc2Cl)c(O)c2ccccc21,70*,5,15,30,-19,26
Cc1ccc(C(=O)Nc2nnc(-c3ccco3)o2)cc1,13,2,9,36,24,-5
CC1Cc2ccccc2N1C(=O)CSc1nnnn1C (stereo not given),-7,0,8,12,-16,-3
CCc1ccccc1NC(=O)C(C#N)Cc1cccnc1 (stereo not given),-6,1,-7,11,-2,x
C=CCOc1ccccc1CN1CCC(CO)(CCOc2ccccc2)CC1,-2,8,-3,10,-14,x
O=C(O)CSCC(=O)N1CCCN(c2nccc(C(F)(F)F)n2)CC1,1,-10,-4,-7,15,3
Cc1cc(C)n2nc(SCc3ccc(F)cc3Cl)nc2n1,0,-5,37,2,15,22
COc1cc2c(cc1OC)CN(C(=O)c1oc3ccccc3c1C)CC2,-2,-3,17,-5,-11,-34
C=CCn1c(NC(=O)c2ccc(C)cc2)nc2ccccc21,59*,8,15,0,-5,22
COc1ccc(CNCC(O)(c2ccc(Cl)cc2)c2ccc(Cl)cc2)cc1,59*,-7,28,-3,16,29
N#CSCC(=O)c1cccc2ccccc12,x,-28,x,x,x,97*
CC(C)OC(=O)c1cccnc1N1CCN(c2cccc(Cl)c2)CC1,60*,0,-7,22,0,-4
Cc1cc(NC(=O)Nc2cccc(Cl)c2)n(-c2ccccc2)n1,-16,-5,12,12,-12,3
CC1(c2ccccc2)CC(C)(C)N2C(=O)/C(=C3\SC(=S)NC3=O)c3cccc1c32 (stereo not given),114*,26,x,x,x,14
COc1ccccc1C(=O)NC1CC2CCC(C1)N2Cc1ccccc1 (stereo not given),0,0,12,-17,5,-12
CN(C)CCN(C(=O)/C=C/c1cccs1)c1nc2c(F)cc(F)cc2s1,6,3,17,27,27,-27
Nc1ccc(Cl)cc1/C(=N/O)c1ccccc1,-5,-5,11,29,31,13
Cc1ccc(C2CC(C(F)(F)F)n3nc(C(=O)NCC4CCCO4)cc3N2)cc1 (stereo not given),-10,x,26,37,14,x
O=C(Nn1c(Cc2ccccc2)nc2ccccc2c1=O)c1c(O)c2cccc3c2n(c1=O)CCC3,71*,-6,23,23,24,-25
Cc1cc(C(=O)NCc2ccccc2)no1,x,9,15,7,-6,5
CCN1/C(=C/c2ccc3cc(C)ccc3[n+]2CC)Sc2cc(C)ccc21,x,15,x,x,x,94*
CCCCCNc1nc(-c2ccccc2)nc(-n2ccnc2)n1,-4,8,1,19,5,2
COc1ccc(OCC(=O)NC(=S)Nc2ccc(N3CCOCC3)c(Cl)c2)cc1,68*,-24,16,30,25,x
SMILES,SKKanGAS inh,ATG4B inhibitor,tim23-1 inh,tim10-1 inh,TIM10 inh,PfHsp90 yeast 2
O=C(NC(c1ccc(Cl)cc1)c1cc(Cl)c2cccnc2c1O)c1cccnc1 (stereo not given),113*,16,x,x,x,102*
c1ccc2c(N3CCCCC3)nc(N3CCCCC3)nc2c1,1,-5,20,19,14,7
CNC(=S)N1CCN(c2c(F)cc3c(=O)c(C(=O)O)cn(C4CC4)c3c2OC)CC1C (stereo not given),104*,-13,-1,8,17,-33
COc1cc2c(C#N)c(N3CCN(c4ccccc4OC)CC3)nc(N)c2c(N)n1,72*,-7,37,25,33,-4
CC1Cc2ccccc2N1C(=O)CSc1nc2ccccc2s1 (stereo not given),12,10,18,9,28,-2
CCCS(=O)(=O)N1CCC(C(=O)NCCN(C)Cc2ccccc2)CC1,0,-7,-6,1,6,4
CCn1cc(Cl)c(C(=O)N2N=C(c3ccc4ccccc4c3)CC2c2ccccc2O)n1 (stereo not given),50*,0,15,15,8,-16
Cc1cc(C)c2sc(C)[n+](CCCS(=O)(=O)[O-])c2c1,3,-20,4,-1,-5,16
O=C(Nc1nnc(-c2ccco2)o1)c1ccc2ccccc2c1,92*,-15,5,30,29,-18
Oc1ccccc1-c1nc(NCc2ccccc2)c2ccccc2n1,-3,0,-6,-8,2,-7
Cc1ccc(NC(=O)CN2C(=O)S/C(=C\c3cccn3-c3cccc(C(=O)O)c3)C2=O)c(C)c1,59*,0,2,8,-25,-39
COc1ccccc1CNC(=O)c1ccc(-c2ccccc2Cl)o1,52*,17,24,25,12,-12
Cc1[nH]n(-c2ccccc2)c(=O)c1N=Nc1ccccc1O,68*,5,34,39,-26,15
CN(/N=C/c1cc(Br)cc(Br)c1O)c1cccc(C(F)(F)F)n1,70*,7,17,20,18,-28
O=C(O)c1ccccc1C(=O)Nc1cc(-c2ccccc2)[nH]n1,-7,10,-4,12,10,6
O=C(/C=C/c1ccccc1[N+](=O)[O-])OCC(=O)c1ccccc1,3,38,16,11,12,24
NC(=O)CCCn1c(C(=O)c2cc(Cl)c(N)c(Cl)c2)c2ccc([N+](=O)[O-])cc2[n+]1[O-],69*,6,18,22,16,-20
COC(=O)[C@@]12CCCN1[C@H](c1ccc(-c3cccc(Cl)c3)c(OC)c1)[C@H]1C(=O)N(C)C(=O)[C@H]12,66*,-2,3,32,-8,-2
COc1ccc2ccc3c(c2c1)N=CC1(O3)N(C)c2ccccc2C1(C)C (stereo not given),93*,0,12,31,25,20
Cc1cc(NC(=O)CC2CCCC2)n(-c2nc3ccccc3[nH]2)n1,51*,-15,11,34,28,4
